Screens as filed in PubChem BioAssay.
CDC25B-CDK2 inh: primary biochemical HTRF screen for blockers of M-phase inducer phosphatase 2 binding to CDK2/cyclin A; z-score (no concentration beside the values); HTRF CDC25B-CDK2/CyclinA binding, anti-His/anti-Flag; hits give high values; 94,000 compounds, 0.72% hits; AID 1259370, 2018; in the data active means z-score above about 3.2
HIV TAR-Tat: TAR RNA-Tat peptide displacers, HIV-1, primary screen, biochemical, FRET, FAM/TAMRA-labeled Tat; 100,000 compounds, 0.6% hits; HIV-1 TAR RNA, Tat peptide displacement FRET; hits give high values; z-score (concentration not given with the values); active means z-score of 3 or more in at least 2 runs
Active calls of the source: *; / = not tested or not shown. Hits are enriched below; roughly 0.86% of the tested compounds scored in any of these assays.

SMILES	CDC25B-CDK2 inh	HIV TAR-Tat
COCCNc1ncnc2c1sc1nc3c(cc12)COC(C)(C)C3	/	0.52
N#Cc1nc(-c2ccc(COc3ccccc3)o2)oc1N1CCOCC1	-1.4	-0.35
COc1ccc(-n2nnc(-c3nc(-c4ccncc4)no3)c2N)cc1Cl	/	-1.6
COc1ccc(N2CSC3=C(C#N)C(c4c(F)cccc4Cl)CC(=O)N3C2)c(OC)c1 (stereo not drawn)	0.86	1.9
CCSc1ncc2c(=O)n(CC(=O)NC3CCCC3)cnc2n1	/	0.72
CCOc1ccc(N2CSC3=C(C#N)C(c4ccc(C)o4)CC(=O)N3C2)cc1 (stereo not drawn)	3.4*	0.86
CCOC(=O)c1c(NC(=O)C2=Cc3cc(OC)ccc3OC=C2)sc2c1CCC(CC)C2 (stereo not drawn)	-0.29	-1.1
O=C(Nc1ccccc1)Nn1cnnc1	-0.44	/
Cc1nnc(NC(=O)C(=O)c2cc(C)n(-c3ccc(Cl)cc3)c2C)s1	0.27	1.2
Cc1nc(N2CCOCC2)cc(N2CCN(C(=O)c3ccc4c(c3)OCO4)CC2)n1	2.5	1.1
O=C(O)CCC(=O)NCC(=O)c1ccc(F)cc1	-2.2	/
O=C(NCC1COc2ccccc2O1)Nc1ccc(Cl)cc1 (stereo not drawn)	-0.86	/
CC1CN(Cc2c(O)ccc3c(=O)c(-c4ccccc4)c(C(F)(F)F)oc23)CC(C)O1 (stereo not drawn)	0.01	0.4
Cc1cc(C)c2c(=O)cc(C(=O)Nc3sc4c(c3C(=O)NCc3ccco3)CCC4)oc2c1	4*	2
CC1CCC(NC(=O)C2(C)Cn3c(cc4occc43)C(=O)N2CCN(C)C)CC1 (stereo not drawn)	/	2.5
O=C(CCc1nc2sc3c(c2c(=O)[nH]1)CCCCC3)N1CCN(c2ncccn2)CC1	/	2.5
CCCN1CCN(c2cc(NCCO)c3c4c(onc24)-c2ccccc2C3=O)CC1	-3.6	2.9
COc1ccc(N2CSC3=C(C#N)C(c4ccc(SC)cc4)CC(=O)N3C2)cc1 (stereo not drawn)	2.8	-0.8
Cc1ccc(C(=O)Nc2ccc(S(=O)(=O)Nc3onc(C)c3C)cc2)o1	-1.1	/
O=C(O)CCN1C(=O)C(=O)/C(=C(/O)c2ccccc2)C1c1ccccc1F (stereo not drawn)	-1.7	/
COc1ccc(O)c(-c2nc3c(c(=O)[nH]2)Cc2c(CO)cnc(C)c2O3)c1	2	11*
CCc1ccccc1NS(=O)(=O)c1cc(-c2onc(C)c2C)ccc1C	/	1
CN(C)S(=O)(=O)c1ccc(C(=O)Nc2sc3c(c2C(N)=O)CCCC3)cc1	-2.3	3.4
CCCCC(=O)Nc1ccc2nc(SCc3cc(=O)n4c(C)csc4n3)sc2c1	/	0.01
N[C@H](C(=O)O)[C@H]1C[C@@H]1C(=O)O	7.7*	/
SMILES	CDC25B-CDK2 inh	HIV TAR-Tat
Cn1c(=O)c2cc(C(=O)N3CCC(N4CCCCC4)CC3)sc2c2ccccc21	-1.9	0.08
COc1ccc(Cl)cc1NC(=O)C(C)Sc1nc2c(c(=O)[nH]1)CCC2 (stereo not drawn)	0.8	-0.57
CC(c1nnc(SCC(=O)Nc2ccc3c(c2)OCO3)n1C)N1C(=O)COc2ccccc21 (stereo not drawn)	/	-1.9
CS(=O)(=O)N1CCc2cc(C(=O)NCc3ccco3)ccc21	-0.51	14*
Oc1ccc2ncccc2c1C(Nc1ccccn1)c1cccc(Cl)c1 (stereo not drawn)	15*	1.4
COc1ccc(S(=O)(=O)c2cc3cc(Br)ccc3oc2=O)cc1OC	-2.1	/
CCOC(=O)c1ccc(N2CSC3=C(C#N)C(c4ccc(C)cc4)CC(=O)N3C2)cc1 (stereo not drawn)	6.1*	-1.6
O=C(O)c1cc(N2C(=O)C3C4c5ccccc5C(c5ccccc54)C3C2=O)ccc1N1CCCCC1 (stereo not drawn)	-1.6	/
CCN(CC)c1nc(Nc2ccc(Cl)cc2C)c2cnn(C)c2n1	/	2.2
Cc1c(C(=O)O)c(O)cc2c1C(=O)c1c(O)c([C@H]3O[C@H](CO)[C@@H](O)[C@H](O)[C@H]3O)c(O)c(O)c1C2=O	/	8.5*
Cn1c(=O)[nH]c2nnc(-c3ccc4c(c3)OCO4)nc2c1=O	-1.3	-0.58
OCC1O[C@H](O)C(Cl)C(O)C1O (stereo partly drawn)	-2.6	/
COc1ccc(OC)c(C2CC(=O)N3CN(c4ccc(Br)cc4)CSC3=C2C#N)c1 (stereo not drawn)	4.5*	-0.7
CNC(=O)c1nn(-c2ccc(F)cc2)nc1CO	-0.39	-0.62
O=c1cc(CSc2nc3ccccc3[nH]2)nc2sc(-c3ccco3)nn12	-0.16	15*
COC(=O)c1cc(=O)c(O)c2c(O)c(O)ccc2c1	/	25*
CCOC(=O)CN1CSC2=C(C#N)C(c3ccc(F)cc3)CC(=O)N2C1 (stereo not drawn)	-0.34	2.3
COCCNC(=O)Nc1ccc2nc3c4ccccc4c4ccccc4c3nc2c1	20*	/
O=C(CC1(O)C(=O)N(Cc2ccccc2)c2ccc(Br)cc21)c1ccc(F)cc1 (stereo not drawn)	1.3	/
COc1ccc(OC)c(S(=O)(=O)Nc2cc3c(cc2OC)n(C)c(=O)n3C)c1	-1.2	-1.8
O=C(CSc1nc2c(c(=O)[nH]1)CCCC2)Nc1ccc2c(c1)OCO2	-2.5	0.56
CCOc1cc(C2CC(=O)N3CN(c4ccc(F)cc4)CSC3=C2C#N)ccc1O (stereo not drawn)	1.4	30*
Cc1ccc(-c2cc3c4c(C)n(C)c(C)c4c(C)nn3c2)o1	16*	36*
CCN(CC)S(=O)(=O)c1ccc2c(c1)N(CC(=O)N1CCCC1)CCS2	/	0.59
CCOCCCNc1cc(N2CCC(C)CC2)c2noc3c2c1C(=O)c1ccccc1-3	-1.3	2.1
SMILES	CDC25B-CDK2 inh	HIV TAR-Tat
Cc1c2occ(-c3ccccc3)c2cc2c3c(c(=O)oc12)CCC3	-0.46	/
CCN(CC)CCOc1ccc2c(c1)C(=O)c1cc(OCCN(CC)CC)ccc1-2	/	0.27
O=C1CCc2cc(S(=O)(=O)NC(C(=O)NC3CCCC3)c3ccccc3)ccc2N1 (stereo not drawn)	-1.4	/
CC1O[P+]2(OC1C)OC(C)C(C)O2 (stereo not drawn)	5.2*	/
NNC(=O)Cc1csc(-c2cccc(-n3cccc3)c2)n1	17*	/
CSc1ccc(C2CC(=O)N3CN(c4ccc(F)cc4)CSC3=C2C#N)cc1 (stereo not drawn)	5.2*	-4.9
O=C1CC(C(=O)Nc2ccc3c(c2)OCO3)n2ncnc2N1 (stereo not drawn)	0.99	-2.1
CN(C)c1ccc(C(=O)NCCCCCC(=O)NO)cc1	/	10*
CCOc1cc(C2CC(=O)Nc3nc(SCc4ccccc4C)[nH]c(=O)c32)ccc1O (stereo not drawn)	-0.18	1.8
COc1ccc(NC2=NS(=O)(=O)C(c3ccc(Cl)cc3)=C2C)c(OC)c1	-1.6	0.54
N#CC1=C2N=C(N)c3ccccc3N2C2=C(C(=O)CCC2)C1c1ccc(Cl)cc1 (stereo not drawn)	-1.3	1.5
COC(=O)c1c(NC(=O)c2ccccc2C(=O)O)sc2c1CCC2	0.85	1.8
CC1CN(C(=O)Nc2ccc(Cl)cc2)c2ccccc2O1 (stereo not drawn)	/	3.9*
CNC(=O)C(C)n1sc2ccccc2c1=O (stereo not drawn)	-2.1	1.8
CCCN1CCN(c2cc(NCCCC(=O)O)c3c4c(onc24)-c2ccccc2C3=O)CC1	-2	-5.8
Nc1ccc2nn(-c3cccc(Cl)c3)nc2c1	-0.74	4*
C=CCSc1nnc(NC(=O)c2cc(=O)c3cc(CC)ccc3o2)s1	-0.88	9.8*
COC(=O)c1[nH]c2sc3c(c2c1-n1cccc1)CCCC3	13*	1.6
COc1ccc2c(=O)c(-c3cc4c(cc3OC)OCO4)coc2c1	/	20*
